First the molecules themselves.
T1: UNK ZnF1-6 (called full-length) (human, UniProt Q9C0B0 30-357)
T1 sequence: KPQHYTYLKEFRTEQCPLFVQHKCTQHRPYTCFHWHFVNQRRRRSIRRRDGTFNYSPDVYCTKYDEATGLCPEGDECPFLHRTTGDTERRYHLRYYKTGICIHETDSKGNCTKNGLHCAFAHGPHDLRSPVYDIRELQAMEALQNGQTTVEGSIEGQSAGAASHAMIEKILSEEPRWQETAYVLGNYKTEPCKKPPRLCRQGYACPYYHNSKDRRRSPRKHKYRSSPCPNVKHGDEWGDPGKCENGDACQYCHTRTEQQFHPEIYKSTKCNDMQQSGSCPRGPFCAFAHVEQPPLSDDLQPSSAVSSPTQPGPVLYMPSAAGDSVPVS

B1: chr1:212686416:212686790:-|three_prime_utr|ENSG00000123685|control|control|control (ssRNA)
RNA: GGGAGUUCUACAGUCCGACGAUCUUGUGCAGAUCCAGCAUGGAGGCCACCCUCAGGAGUGACUUCUCAUCCACCCUGGCAGCUAGUAGGUUCUGCUGUUAUGCAGAGCCAUUUCCUCUAGAAUUUGGAUAAUAAAGAUGCUUACAACAGAGGAUUGAGCAUCA
B2: ENSG00000184117:stop:overlap|stop_codon|ENSG00000184117|stop_codon|NA|stop_codon (ssRNA)
RNA: GGGAGUUCUACAGUCCGACGAUCUGGGCAACUGGAACACGUGGUAUGGGGAGCAGGACCAGGCAGGUCAUUCCUGGUUUUGGUAGAUUUCUAUCCAUACAGUACUUUUGCCAUUUCCUUUGGGAAAAAGACCUUUAAACCAUACAACAGAGGAUUGAGCAUCA
B3: chr20:32237940:32238012:+|3pUTR|ENSG00000101346|msi1_unk|total|mutant (ssRNA)
RNA: GGGAGUUCUACAGUCCGACGAUCUUUCAAAGAUACAAAUAUUUACACCGUUUUAAUCAUGUAAUAUAUACAAUUUAAUGUCCCCGUGUUUUACUUAACCGUGUAUCAUGUUUUCCCUGUUGGUAUGCCGCCUGGAUAAAUGCUCAACAGAGGAUUGAGCAUCA
B4: chr4:152882748:152882856:+|CDS|ENSG00000164144|unk|FALSE|unique (ssRNA)
RNA: GGGAGUUCUACAGUCCGACGAUCCAGAAACUGCUGGCUAAAAAUGGAGAGACUCUUCUUGGGGCCAUUAAUUUUUUCAUUGCUAGUGUGAACACUUUGGUGAAUAAAACCAUUGAAGAUACAUUAAUGACUGUGAAACAGUAUCAACAGAGGAUUGAGCAUCA
B5: chrX:13662881:13662996:+|CDS|ENSG00000176896|unk|total|mutant (ssRNA)
RNA: GGGAGUUCUACAGUCCGACGAUCUCGAAUUCUCUGUCUUCCCAAGACGUUGCAAAACUCAGUGAAAUGAUUGUGCCUGAAAACCGAGCCAUUCAAUUGAAACCUAAGGAAGAGCAUUUUGGGGAUGGUGACCCUGAAUCCACUCAACAGAGGAUUGAGCAUCA
B6: chr10:116672031:116672132:-|3pUTR|ENSG00000165868|msi1|total|mutant (ssRNA)
RNA: GGGAGUUCUACAGUCCGACGAUCCCUUUCCUGCCUUGCAUUAAUGCUAUCUCCCUGUGUACUGUUUCUCUUAAAUGAGCAGACCGAAAUCUGCAGUGUUGGCAGACCGGUGAUGGAGAGGAUGAUAAUUUUAUCUUCUGGCCACAACAGAGGAUUGAGCAUCA
B7: chr2:121605696:121605828:-|CDS|ENSG00000074054|unk|FALSE|unique (ssRNA)
RNA: GGGAGUUCUACAGUCCGACGAUCGAUAGACUAUUUCUCAGACAAACAGAAGUCUGCUGACCUUGAGCAUGACCAGACCAUGUUAGAUAAACUUGUGGAUGGACUUGCUACCUCUUGGGUGAACUCUAGCAAUUACAAGGUAAGCAACAGAGGAUUGAGCAUCA
B8: chr17:64498535:64498649:-|3pUTR|ENSG00000108654|unk|FALSE|unique (ssRNA)
RNA: GGGAGUUCUACAGUCCGACGAUCUUAAACUGAGGCUUUAAUUGAUGUUAAUGCCUUAUGUCAAAUGUAAAGUUAGAAUUUGCUAGGGCUGGGAUAGGGAGUGAUAUUUCUAGGACUUAGACAUUGAAAACUAAUUCAGCCUGUCAACAGAGGAUUGAGCAUCA
B9: ENSG00000124766:be:win_2101|3pUTR|ENSG00000124766|bound_else_gene|NA|bound_elsewhere_windowed (ssRNA)
RNA: GGGAGUUCUACAGUCCGACGAUCUGCCCCCUCUGCAGCCGGAGGAGGAGAUGUUGAGGGGAGGAGGCCAGCCAGUGUGACCGGCGCUAGGAAAUGACCCGAGAACCCCGUUGGAAGCGCAGCAGCGGGAGCUAGGGGCGGGGGCAACAGAGGAUUGAGCAUCA
B10: chr4:75812186:75812332:+|CDS|ENSG00000138768|unk|total|mutant (ssRNA)
RNA: GGGAGUUCUACAGUCCGACGAUCAGAGCAGCUGGAUUCAUCUAACCGUACCAUUGCCAUUUUACAAACUGAGAAAGACAAACCCGAGUUGGAAAUUACAGAUUCUAAAAAAGAACAAGAUGAUCUCUUGGUGCUCUUGGCCGACAACAGAGGAUUGAGCAUCA
B11: ENSG00000198589:be:win_7451|CDS|ENSG00000198589|bound_else_gene|NA|bound_elsewhere_windowed (ssRNA)
RNA: GGGAGUUCUACAGUCCGACGAUCUGAGUCCAUUGAUGUUCACAGACAAAGCCCAGCAGGAUGUUAUCAUGGUCCUCAAGUUUCCCUCCAACUCCCCUGUUACUCACGUGGCAGCCAACACCCAGCCUGGUUUGGCAACUCCCGCAACAGAGGAUUGAGCAUCA
B12: chr4:75597091:75597192:-|CDS|ENSG00000138769|unk|total|mutant (ssRNA)
RNA: GGGAGUUCUACAGUCCGACGAUCUAUAAACUAUUUAAAAUAAAAGGCUCAAAAAUUGAUGGAGAAAAAGCUGAAAAAGGCAACCGAGCUUCAAAUGCCAGCUGUCUCCAUGACAGCCGGACAAGCCACAACAAAACCGUGCCUCAACAGAGGAUUGAGCAUCA
B13: chr17:82078764:82078865:-|3pUTR|ENSG00000169710|msi1_unk|FALSE|overlapping (ssRNA)
RNA: GGGAGUUCUACAGUCCGACGAUCCCGUGGGGUCUGCGCUUGGUCUUUCUGUGCUUGGAUUUGCAUAUUUAUUGCAUUGCUGGUAGAGACCCCCAGGCCUGUCCACCCUGCCAAGACUCCUCAGGCAGCGUGUGGGUCCCGCACCAACAGAGGAUUGAGCAUCA
B14: ENSG00000136451:be:win_1451|CDS_3pUTR|ENSG00000136451|bound_else_gene|NA|bound_elsewhere_windowed (ssRNA)
RNA: GGGAGUUCUACAGUCCGACGAUCCUCCAAUGAAUCUACCCACACCUAUGACAUUAGCCGCCCCUCUCAAUAUAGCAAUGAGACCUGUAGAGAGCAUGCCUUUCUUGCCCCAAGCUUUGCCUACAUCACCGCCUUGGUAAACAGCAACAGAGGAUUGAGCAUCA
B15: chr5:173316791:173316892:-|3pUTR|ENSG00000113739|msi1|FALSE|unique (ssRNA)
RNA: GGGAGUUCUACAGUCCGACGAUCGGAAACCUUAUACCCAGAGGAAAAUACACACCUGGGGAGUACAUUUGACAAAUUUCCCUUAGGAUUUCGUUAUCUCACCUUGACCCUCAGCCAAGAUUGGUAAAGCUGCGUCCUGGCGAUCAACAGAGGAUUGAGCAUCA
B16: ENSG00000064393:stop:overlap|stop_codon|ENSG00000064393|stop_codon|NA|stop_codon (ssRNA)
RNA: GGGAGUUCUACAGUCCGACGAUCUCUCCCUGGAGAGUGGUUUUCCUGCUUUUCUGCUGCUAGAAAUGUUGCUGUAUGGGAGCUAGUACAAUAGAAAGUGCCCAGUGACUGCAGGCGACCCUUACCGAGGAUUUUAUUCAAGUACAACAGAGGAUUGAGCAUCA
B17: ENSG00000198589:be:win_4201|CDS|ENSG00000198589|bound_else_gene|NA|bound_elsewhere_windowed (ssRNA)
RNA: GGGAGUUCUACAGUCCGACGAUCGAAGCCUCUGUGACAUUUUUGCAGAGGCUAAUUAGCCUUGUGGAUGUGCUUAUAUUUGCAAGUUCUCUUGGCUUUACUGAAAUUGAAGCUGAAAAAAGUAUGUCAUCUGGAGGAAUUUUGCAACAGAGGAUUGAGCAUCA
B18: chr9:37126384:37126485:+|CDS|ENSG00000147905|unk|total|mutant (ssRNA)
RNA: GGGAGUUCUACAGUCCGACGAUCUAUCGAGAUGAGUCAUCCCGUGAACUGAGUGUUGACCGUGAGGUGGAAUUUCAACUCUACCGCCAAAUUCAUUAUGCCCAAGAUCUUGAUGAUGUCAUCAGGGAGGAAGAGCAUGAAGAACAACAGAGGAUUGAGCAUCA
B19: chr15:52550718:52550819:-|3pUTR|ENSG00000128989|msi1|total|mutant (ssRNA)
RNA: GGGAGUUCUACAGUCCGACGAUCUUUAUAUAAACUUUUUAAAUGCCGAAACUUUUUACUUCCACACUCAGUUUUGGAGACCCCCGAAUAAAAGGCUUCAAUACUCUGCAUUCCAUGCCCUCUGCCACCUGCUUUUUUUUCCCCCAACAGAGGAUUGAGCAUCA
B20: ENSG00000066084:stop:overlap|stop_codon|ENSG00000066084|stop_codon|NA|stop_codon (ssRNA)
RNA: GGGAGUUCUACAGUCCGACGAUCACUGGCAGCCACACAUCUCACCUGCUGGGACAGAACCGGCAUACAUUGAGGGGAAACAAUAGUAAAUGUCUUAGACUUUAAGAAGGAUGCUGGGCUGUGGCACGGCAUGUUUGCGAAUGUCAACAGAGGAUUGAGCAUCA
B21: chrX:150470157:150470258:+|CDS|ENSG00000013619|unk|FALSE|unique (ssRNA)
RNA: GGGAGUUCUACAGUCCGACGAUCUCCAAAUGAGCUAGAUCUUGAGAAGAUACUGGGGACGAAGCCAGAAGAGCCACUGGUUUUAGAUCAUCCCCAGGCAACCCUAAGCACAACUCCCAAGCCUUCGGUUCAGAUGUCACACUUCAACAGAGGAUUGAGCAUCA
B22: chr8:102207567:102207681:-|3pUTR|ENSG00000048392|unk|total|mutant (ssRNA)
RNA: GGGAGUUCUACAGUCCGACGAUCUAUUAAUUGCAAUGAUGUUGUAAUAAAAUACUCUCAUUUCCUUAAAAUAAUUGUGAUUCCCGGUCCCCGGAUCCCGAAUCCGAUCUUUGUAUUUUUAAUGCUCCGGGGAAGAAUAUAAGUCAACAGAGGAUUGAGCAUCA

The full ranking holds about 5,800 sequences; the median of “enrichment r” is about 0.68, and the highest 2% start at about 11. The list is a sample of the results.

In this test the target is T1, UNK ZnF1-6 (called full-length). Description: nsRBNS (natural sequence RNA bind-n-seq); RBNS binding buffer (assumed for nsRBNS): 25 mM Tris pH 7.5, 150 mM KCl, 3 mM MgCl2, 0.01% Triton X-100, 500 ug/ml BSA, 20 U/ml SUPERase-In, 4 C; UNK is unkempt and MSI1 is Musashi-1; names of the RNAs are library labels; protein concentration not given here; high values mean tight binding.
Molecule B1 showed a binding signal of 0.63 enrichment R.

For B2, the binding signal came out at 0.898 enrichment R.

Take B3: the binding signal amounted to 0.548 enrichment R.

Take B4: the binding signal worked out at 0.365 enrichment R.

For B5, the binding signal stood at 0.441 enrichment R.

In turn, B6 yielded a binding signal of 0.548 enrichment R.

For B7, the binding signal stood at 0.726 enrichment R.

B8: the binding signal stood at 0.878 enrichment R.

In turn, B9 returned a binding signal of 1.41 enrichment R.

In turn, B10 displayed a binding signal of 0.434 enrichment R.

B11 displayed a binding signal of 0.743 enrichment R.

Molecule B12 returned a binding signal of 0.872 enrichment R.

Take B13: the binding signal was found to be 0.749 enrichment R.

B14 showed a binding signal of 1.48 enrichment R.

For B15, the binding signal was found to be 0.601 enrichment R.

B16 showed a binding signal of 0.569 enrichment R.

In turn, B17 registered a binding signal of 0.355 enrichment R.

Molecule B18 displayed a binding signal of 0.413 enrichment R.

Take B19: the binding signal is 1.03 enrichment R.

B20 yielded a binding signal of 1.59 enrichment R.

B21: the binding signal was found to be 0.539 enrichment R.

In turn, B22 registered a binding signal of 0.334 enrichment R.
